Drawing on PubChem BioAssay (NCI), this text covers growth for 14 molecules.

This is part of a sample that, as a whole, favours compounds with a hit. Of some 83,000 tested, about 20% had one in any assay.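 Method: cells in 96-well plates; compound added at one concentration; 48 h incubation; percent growth measured; values under 10 scored active.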 Unmarked numbers belong to inactive results. Calls of active or inactive are those of the source.

What all share (test): NCI-60 one-dose screen, 48 h (100 = growth as untreated, 0 = no growth, -100 = all killed)
What all share (details): 10 µM unless noted

Test [1] concerns T-47D breast.
The test system of test [2] is BT-549 breast.
Test [3] concerns MDA-MB-435 melanoma.
Test [4] has as its system SW-620 colon.
Test [5] has as its system MCF7 breast.
The test system of test [6] is HCT-116 colon.
Test [7] has as its system KM12 colon.
Test [8] concerns HCC-2998 colon.

As for `O=C(NNc1nccc(Nc2ccc(S(=O)(=O)Nc3ccncc3)cc2)n1)c1ccccc1`, the growth in test [1] was 92.6%; in test [2], 89.5%; in test [3], 105%; in test [4], 106%; in test [5], 94%; in test [6] it was 99.2%. Also, the growth in test [7] is 101%.

Turning to `Cc1nc(-c2ccccc2)cc2c(O)c(C(=O)NN)[nH]c(=O)c12`, the growth in test [1] was 92.4%; in test [2] it was 193%; in test [3] it was 109%; in test [4] it was 97.5%; in test [5], 77.8%; in test [6], 110%. Moreover, the growth in test [7] was 115%.

`CCn1c(=S)[nH]c2c(=O)n(C)c(=O)n(C)c21`: the growth is 104% in test [1]; 92.6% in test [2]; 103% in test [3]; 112% in test [4]; 102% in test [5]; 93.1% in test [6]. Also, the growth in test [7] was 111%.

Consider `O=C1c2cccc3cccc(c23)C(=O)N1N1C(=O)c2cccc3c(N4CCOCC4)ccc(c23)C1=O`, for which the growth was 91.7% in test [1]; 87.2% in test [2]; 102% in test [3]; 100% in test [4]; 94.9% in test [5]; 91.3% in test [6]. Besides, the growth in test [7] is 100%.

Take `COc1ccc2c(c1)[n+]([O-])c(C(=O)/C=C/C=C(\Cl)c1cc(OC)c(OC)c(OC)c1)c(C)[n+]2[O-]`: the growth was 87.1% in test [1]; 74.9% in test [2]; 93% in test [3]; 103% in test [4]; 83.4% in test [5]; 80.6% in test [6]. Besides, in test [7], the growth is 101%.

Consider `O=C(c1ccc(-c2ccccc2)cc1)c1ccc([N+](=O)[O-])cc1`, for which the growth in test [1] was 92.8%; in test [2] it was 94.5%; in test [3] it was 92.6%; in test [4] it was 101%; in test [5], 95.9%; in test [6], 92.6%. The growth in test [7] was 97%.

As to `CCOC(=O)CNP(=O)(OC[C@@H](Cc1ccccc1)NC(=O)c1cc2ccccc2s1)Oc1ccccc1` (stereo partly drawn), the growth in test [1] was 55.3%; in test [2] it was 74.6%; in test [3] it was 8.66% (active); in test [4] it was 47.3%; in test [5] it was 51.2%; in test [6], 71.9%. In test [7], the growth was 42.3%.

Consider `CC(C)N1CCN(Cc2ccc3c(NNC(=O)c4ccccc4)nc4cc(F)ccc4n23)CC1`, for which the growth was 20.3% in test [1]; 45.6% in test [2]; 30.5% in test [3]; 24.9% in test [4]; 9.7% (active) in test [5]; 24.5% in test [6]. Further, the growth in test [7] was 23.1%.

`CC(C)=CCC[C@](C)(O)[C@H]1CC[C@]2(C)[C@@H]1CC[C@@H]1[C@@]3(C)Cc4nccnc4C(C)(C)[C@@H]3CC[C@]12C`: the growth in test [1] was 51.5%; in test [2] it was 74.8%; in test [3], 64.6%; in test [4], 71.1%; in test [5], -59.3% (active); in test [6] it was 46.9%. The growth in test [7] is 75%.

Consider `Fc1ccc(-c2nn(-c3ccccc3)cc2-c2nc3ccccc3o2)cc1`, for which the growth in test [1] is 44.6%; in test [2], 66.4%; in test [3] it was 27.8%; in test [4], 63.1%; in test [5], 50.9%; in test [6] it was 34.8%. The growth in test [7] was 31.3%.

Consider `CCOC(=O)c1[nH]c(=O)c2c(C)nc(-c3ccccc3)cc2c1O`, for which the growth is 101% in test [1]; 146% in test [2]; 109% in test [3]; 98.3% in test [4]; 92.7% in test [5]; 95% in test [6]. In addition, in test [7], the growth is 110%.

On to `C=C1CC[C@@H]2[C@](C)(COC(C)=O)[C@H](OC(C)=O)CC[C@@]2(C)[C@@H]1CC(Sc1ccccc1)C1=CCOC1=O` (stereo partly drawn), for which the growth in test [1] is 7.94% (active); in test [2], -22.6% (active); in test [3] it was 101%; in test [4], 0.833% (active); in test [5] it was 2.14% (active); in test [6] it was -34.6% (active). Further, in test [7], the growth was 18.6%.

`Cc1ccc(-c2nn(-c3ccccc3)cc2C=C2C(=O)ON=C2C(C)C)cc1`: the growth in test [1] is 78.6%; in test [2], 113%; in test [3] it was 63.5%; in test [4], 47.2%; in test [6], 26%; in test [8], 68.7%. Also, the growth in test [7] is 69.8%.

`C1=CN2CC(c3ccccc3)=NNC2c2ccccc21` (stereo not drawn): the growth was 88.7% in test [1]; 61.7% in test [2]; 96.5% in test [3]; 96.7% in test [4]; 67.3% in test [5]; 85.6% in test [6]. Also, the growth in test [7] is 99.4%.
